PubChem BioAssay AID743269 (The Scripps Research Institute Molecular Screening Center, 2014)
The whole screen tested about 370,000 compounds, of which about 2,400 (0.65%) were called active.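 How the source made its calls: active means inhibition above the screen-wide mean plus 3 SD (cut at about 13% in these data); inactive means the rest.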 The sample as a whole holds a higher share of actives than the screen did.

Tested on: HIV-1 integrase (with human LEDGF/p75)
Assay: blockers of LEDGF/p75-dependent integrase strand transfer – biochemical, TR-FRET, high throughput, primary screen (AID 743269);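 further: signal is the Cy5 over europium emission ratio at 671 and 618 nm; 0% = plate median of compound wells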
Details: TR-FRET IN-LEDGF/p75 DNA integration, Eu/Cy5; at 3.7 µM; stronger effect = higher value

Compound	inhibition
O=C(N/N=C/c1c(O)n(C2CC2)c(=S)[nH]c1=O)c1ccccc1	-7.23% (inactive)
C[N+]12CN3CN(CN(C3)C1)C2	-0.49% (inactive)
O=P(OC1=CCCCC1)(c1ccccc1)c1ccccc1	6.63% (inactive)
Cc1cc(/C=C2/C(=O)NC(=O)N(Cc3ccco3)C2=O)c(C)n1-c1ccc(C(=O)O)cc1	86% (active)
CO[C@H]([C@H](C)/C=C/N(C)C=O)[C@@H](C)C(=O)CC[C@H](C)[C@H](O)[C@H](C)[C@H]1OC(=O)/C=C/C(C)=C/[C@H](O)[C@H](OC)C[C@@H]2C=CC[C@@H](C[C@H](OC)[C@@]3(CO3)[C@@H](OC)C[C@@H](OC)[C@@H]1C)O2	0.17% (inactive)
Cc1ccccc1CCC[C@@H](CC1CCCCC1)CN(C)C(=O)Oc1ccccc1	-1.47% (inactive)
COC(=O)C(O)(c1ccc(NC(=O)c2ccco2)c(OC)c1)C(F)(F)F (stereo not given)	-2.33% (inactive)
Clc1ccc([C@@H]2CC3CCC2N3)cn1 (stereo not given in full)	4.15% (inactive)
O=S(=O)(c1ccccc1)N1CCC2CCNC2C1 (stereo not given)	5.81% (inactive)
CCOC(=O)c1cccc(C2=C(CNC(=O)c3ccncc3)[C@H]3CC[C@@H](C2)N3Cc2ccccc2)c1	-5.73% (inactive)
COc1cc(Cn2c(N)c(C(=O)NCc3ccco3)c3nc4ccccc4nc32)cc(OC)c1OC	1.57% (inactive)
CCC(C)(O)C(=O)OC1C(=O)OC2CC3C(C)=CC(=O)C(O)C3(C)C3C4(O)OCC23C1C(C)C4O (stereo not given)	-3.3% (inactive)
COc1ccc(N2C(=O)/C(=C/c3ccco3)C(=O)NC2=S)cc1	59.1% (active)
Cc1cc(N2CCNC[C@@H]2C)ccc1N1CC[C@H](O)C1	7.07% (inactive)
Cc1cc(C=C2C(=O)NC(=O)NC2=O)c(C)n1-c1ccncc1	3.8% (inactive)
CCN(CC)C(=O)[C@@H]1C=C2c3cccc4[nH]c(Br)c(c34)C[C@H]2N(C)C1	1.36% (inactive)
COc1ccc2c(c1)[C@@]13CCCCC1[C@@H](C2)NCC3 (stereo not given in full)	-1.92% (inactive)
Cc1cccc(-n2c(O)c(C=NC34CN5CN(CN(C5)C3)C4)c(=O)[nH]c2=O)c1	-3.72% (inactive)
O=C1NC(=O)N(Cc2ccco2)C(=O)/C1=C\c1ccc(-c2ccc(F)cc2)o1	73.2% (active)
CCN1C(=O)C(=Cc2c(C)n(CC(=O)NCC3CCCO3)c3ccccc23)C(=O)N(CC)C1=S (stereo not given)	-2.24% (inactive)
Cc1c(C(=O)O)cccc1-n1c(C)cc(/C=C2\C(=O)NC(=O)N(c3ccc4c(c3)OCO4)C2=O)c1C	15.4% (active)
Cc1ccnc(-n2c(C)cc(/C=C3\C(=O)NC(=S)N(C)C3=O)c2C)c1	1.59% (inactive)
CS(=O)(=O)N1CCC2CCNC2C1 (stereo not given)	-2.54% (inactive)
CCOc1cccc(=NC2CCCCC2)c2c(C)[nH]c(C)c12	36.3% (active)
CCC(C)NC1(c2ccccc2)CCCCC1 (stereo not given)	2.52% (inactive)
CC(C)Nc1nc(Cl)nc(NC(C)C)n1	-1.42% (inactive)
COc1cc(OC)cc(C(=O)NCCN2CCC3(CC2)C(=O)NCN3c2ccccc2)c1	4.72% (inactive)
COP(=O)(Sc1ccccc1)C(Cc1ccccc1)NC(=O)OCc1ccccc1 (stereo not given)	4.08% (inactive)
Brc1ccc2c(c1)CNCc1cnnn1-2	6.88% (inactive)
CCOC(=O)c1c(N)n(Cc2ccccc2)c2nc3ccccc3nc12	32.8% (active)
